# The list is not random: actives were taken first. Their share in the collection is about 1.3%.
# KCNH2 3.1 block: inhibitors of human KCNH2 3.1 potassium channel isoform | 340,000 tested, 0.95% active | activity change, % (tested at about 1.8 µM) | U2OS KCNH2 3.1, thallium flux FluxOr; active compounds read low | AID 720553;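 active = maximum activity change below -70%; inconclusive = maximum activity change from -70% to -50%; inactive = maximum activity change above -50%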;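 note: thallium influx rate constant from kinetic fluorescence after stimulation buffer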
#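 Kinetic fluorescence (2 min after stimulation buffer) measures Tl+ influx through KCNH2 3.1 expressed by viral transduction in U2OS cells; the rate constant is normalized against DMSO controls serving as positive and negative references.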
# TRPV1 ag: agonists of human vanilloid receptor 1 (TRPV1) | TRPV1-expressing cells, Fluo-8 calcium influx, agonist mode | activation, % at 8.33 µM | 320,000 tested, 0.19% active; in the data active = activation above about 80%; inconclusive = between about 30% and that limit
#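 Fluo-8 calcium influx in TRPV1-expressing cells, kinetic read (ex 480/em 520 nm). Compound added and read 3 min for agonist activity, followed by capsaicin at EC20 final and 2 min further read for enhancement.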
# TRPV1 PAM: potentiators of human vanilloid receptor 1 (TRPV1); potentiation, % at 8.33 µM; Q8NER1; TRPV1-expressing cells, Fluo-8 calcium influx, capsaicin EC20 potentiation; 320,000 tested, 0.02% active; in the data active = potentiation above about 80%; inconclusive = between about 30% and that limit
#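 Fluo-8 calcium influx in TRPV1-expressing cells, kinetic read (ex 480/em 520 nm). Compound added and read 3 min for agonist activity, followed by capsaicin at EC20 final and 2 min further read for enhancement.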
# MBNL1 CUG block: MBNL1-poly(CUG) RNA binding inhibition | Q9NR56 | TR-FRET MBNL1-His/biotin-(CUG)12 binding, 665/545 ratio | Potency, µM (top dose mostly 57.5 µM), usual class: inhibitors | 280,000 tested, 0.036% active; active = well fitted inhibition curve with a large enough effect in the signal ratio, with a control signal flat, not every such curve was filed as active; inconclusive = small, poorly fitted or top-dose-only effect, or effect the other way, or a change in a side signal; inactive = no such curve, though single readings can be large or run the other way; the % refers to the signal ratio
#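 Ratiometric TR-FRET (665 over 545 nm, excitation 340 nm) tracks disruption of MBNL1-His/biotin-(CUG)12 complex after 60 min at room temperature, with compounds at 92 nM to 58 uM final.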
# hERG WT inh: KCNH2 (human, wildtype) channel inhibition. 340,000 tested, 0.37% active. U2OS, BacMam KCNH2, thallium flux FluxOr; active compounds read low. activity change, % at 1.84 µM. Q12809;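 active = maximum activity change below -70%; inconclusive = maximum activity change between -70% and -50%; inactive = maximum activity change above -50%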
#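 U2OS cells were transduced with wild-type KCNH2 virus (2.03 x 10^8 / mL) for 4 h at room temperature, then cultured overnight at 37 C. Thallium flux was read with FluxOr dye. Rate constants were normalized to DMSO controls.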
# A number is an active result; – = inactive; ? = inconclusive; · = not tested or not shown.
SMILES,KCNH2 3.1 block,TRPV1 ag,TRPV1 PAM,MBNL1 CUG block,hERG WT inh
CCOC(=O)CCCCC(=O)c1[nH]c(=O)[nH]c1CSc1nc(-c2ccccc2)c(C#N)c(=O)[nH]1,–,–,?,7.1µM,–
O=C(NCCCn1ccnc1)Nc1ccc2c(c1)OCO2,–,–,–,–,-112
Cc1cc(C)n2nc(SCc3ccccc3C(=O)O)nc2n1,-191,–,–,–,-144
O=C(c1cccc(C(F)(F)F)c1)C1CCCN(C(=O)CCCN2CCCC2=O)C1 (configuration not stated),–,–,–,–,–
O=C(c1ccc(-c2cccc(Cl)c2)o1)N1CCN(c2ccc([N+](=O)[O-])cc2)CC1,-101.2,–,–,–,?
COC(=O)C(Cc1ccccc1)NCC(=O)Nc1cccc(Cl)c1C (configuration not stated),–,–,–,–,–
O=C(CSc1ccc(Cl)cc1)NCc1ccncc1,–,?,–,–,–
O=C(Nc1ccc(Br)cn1)c1ccc(Cl)s1,–,98.9,–,–,–
N=c1c(C(=O)NCC2CCCO2)cc2c(=O)n3ccccc3nc2n1Cc1ccc(Cl)cc1 (configuration not stated),-131,?,–,?,–
CCN(CC)CCCN(C(=O)c1ccco1)c1nc(-c2ccc(C)cc2)cs1,-94,–,–,–,–
COc1ccc(C(=O)N2CCc3[nH]nc(-c4ccccc4)c3C2)cc1,–,–,–,–,–
COc1ccc(CN(C2CCCC2)S(=O)(=O)c2ccc(-n3cnnn3)cc2)cc1,-71.1,–,–,–,–
COc1ccc2c(C)cc(=O)[nH]c2c1,-95,–,–,–,–
COc1ccc(CNC(=O)c2cc(S(=O)(=O)N3CCOCC3)cn2C)cc1,–,–,–,–,–
O=C(NCCc1ccccc1)C1COc2ccccc2O1 (configuration not stated),–,–,–,–,–
CN(C)CC(=O)Nc1ccc2c(c1)[C@H]1C[C@H](CC(=O)NCc3ccc4c(c3)OCO4)O[C@H](CO)[C@H]1O2,–,·,·,·,–
CC1(c2ccc3ccccc3c2)NC(=O)N(CC(=O)O)C1=O (configuration not stated),–,–,–,–,–
O=C(/C=C\Nc1ccc(Br)cc1)c1cccnc1,–,?,–,?,–
Nc1nc2ccccc2n1CCOc1ccc(Cl)cc1,-84,–,–,–,–
CCN(CC(=O)Nc1c(F)cccc1F)C(=O)CCCN1C(=O)c2cccc3cccc(c23)C1=O,–,·,·,·,–
CCOC(=O)C(C)Sc1nc2c(c(=O)[nH]c(=O)n2C)n1Cc1ccc(Cl)cc1 (configuration not stated),-91,–,–,–,?
COc1cccc(N2CCN(C(=O)c3cc4c(s3)CCCCC4)CC2)c1,–,?,–,·,–
CCOc1ccc(CN2CCN(Cc3cccc4nonc34)CC2CCO)cc1 (configuration not stated),-116,–,–,–,-77
OC1(c2ccc(Cl)cc2)CCN(Cc2cn[nH]c2-c2ccc(F)cc2)CC1,-87.6,–,–,·,–
O=C(COC(=O)C1CC2C=CC1C2)Nc1cccc(S(=O)(=O)N2CCCCCC2)c1 (configuration not stated),–,–,–,–,–
SMILES,KCNH2 3.1 block,TRPV1 ag,TRPV1 PAM,MBNL1 CUG block,hERG WT inh
Cc1ccc(-c2cc(C(=O)Nc3cc(C)ccc3C)[nH]n2)c(O)c1,–,–,?,–,–
Cc1c(NC2=NC3(CCCCC3)Cc3ccccc32)c(=O)n(C)n1-c1ccccc1,-194,–,–,–,-172
C=CCN1C(=O)/C(=C\C=C2\N(C)c3ccccc3C2(C)C)SC1=S,–,–,–,–,–
CCc1noc(C)c1C(=O)Nc1nnc(CC(C)C)s1,–,–,–,·,–
CC(C)CN1CCC(=O)N([C@H](CSc2ccccc2)Cc2ccccc2)CC1,-100.6,?,–,–,–
CCOc1ccccc1NS(=O)(=O)c1c(C)noc1C,–,–,–,?,–
CCCn1c(SCC(=O)Nc2ccc(S(=O)(=O)N3CCOCC3)cc2)n[nH]c1=O,–,·,·,·,–
CCCN1C(=O)/C(=C\C=C2/Sc3ccccc3N2CCO)SC1=S,-80.9,–,–,–,–
Cc1ccc(Nc2nc(C)nc3c2oc2ccccc23)cc1,–,88.2,–,–,–
COC(=O)c1c(NC(=O)Cn2nc(C(F)F)cc2C(F)F)sc(C)c1C,-75,–,–,–,–
COc1ccc(CCn2c(=N)c(C(=O)NCC3CCCO3)cc3c(=O)n4ccccc4nc32)cc1 (configuration not stated),-86.2,?,–,?,?
Cc1nc2n(n1)C(O)c1cc([N+](=O)[O-])ccc1S2 (configuration not stated),·,–,–,?,·
COc1ccc(CNC(=O)CCSc2ccc(F)cc2)cc1OC,–,84,–,–,·
CCN(CC)S(=O)(=O)c1ccc(/C=C/C(=O)O)cc1,–,–,–,–,–
CCOC(=O)CCCCC(=O)c1[nH]c(=O)[nH]c1CSCCO,–,–,–,3.5µM,–
CC1CCN(S(=O)(=O)c2ccc3c(c2)N(CC(=O)NCCN2C(C)CCCC2C)C(=O)CS3)CC1 (configuration not stated),–,–,–,–,-76
CS(=O)(=O)N1CCCC(C(=O)NCc2ccccc2Cl)C1 (configuration not stated),–,–,–,–,–
COC(=O)[C@@]12CCCCN1[C@H](c1ccc(-c3ccc(F)cc3)c(OC)c1)[C@H]1C(=O)N(C)C(=O)[C@H]12,-94.8,·,·,·,–
COc1ccc(NC(=S)Nc2ccc3snnc3c2)cc1,-83,–,–,–,–
COc1ccc(NC(=O)C2C3C=CC4(O3)C2C(=O)N(CCN2CCCCC2C)C4C(=O)NC2CCCCC2)cc1 (configuration not stated),–,–,–,–,–
Cc1cc(C(=O)Nc2ccc(Br)cn2)sc1C,–,83.1,–,·,–
CC(C)CCn1c(N2CCN(Cc3ccccc3)CC2)nc2c1c(=O)[nH]c(=O)n2C,·,–,–,–,·
CCN(CC)CCCN(C(=O)c1ccco1)c1nc(-c2ccc(Cl)cc2)cs1,-80,–,–,–,–
COc1ccc(Cc2nnc(NCCO)[nH]c2=O)cc1OC,–,–,–,–,-118
CCOc1ccc(CN2CCN(Cc3cc4c(cc3Cl)OCO4)CC2CCO)cc1 (configuration not stated),-119,?,–,–,-111
SMILES,KCNH2 3.1 block,TRPV1 ag,TRPV1 PAM,MBNL1 CUG block,hERG WT inh
CCOC(=O)c1c(NC(=O)Cn2nc(C(F)F)cc2C(F)F)sc(C)c1C,–,–,–,–,–
Cc1cc(N2CCOCC2)nc2ccc(NC(=S)NCCC(C)C)cc12,-88,–,–,?,–
O=C(N/N=C/c1ccc(-c2ccccc2Cl)o1)c1ccccc1,–,?,–,–,–
COc1ccc(C(=O)NCCc2cc3ccc(C)c(C)c3[nH]c2=O)cc1OC,-111,–,–,–,–
CC1CCCC(C)N1CCCNC(=O)c1ccc2nc(N3CCOCC3)sc2c1 (configuration not stated),–,–,–,–,–
COc1cccc(/C=C/C(=O)NCc2ccc3c(c2)OCO3)c1,–,?,–,–,–
